Here are results for 35 compounds from the supplement of paper PMC6607015.

Structures can show the parent of a compound that is named as a salt.

The first test has as its system HeLa MZ. As to the kind of experiment: LBPA endosome anti-LBPA integrated intensity (sum per cell), Z-score; higher = more LBPA staining. The following applies: compound concentration in added solution (µM; 5 µl added to 20 µl cells): 10; 18 h. In outline: (§1)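 HeLa MZ or A431 cells (3,500/well in 20 µl) were seeded onto 5 µl of 10 µM compound solution in duplicate 384-well imaging plates, incubated 18 h, then fixed in 4% PFA. Cells were stained with 6C4 anti-LBPA antibody, filipin, propidium iodide and CellTracker green, and four 20× images were taken per well. MetaXpress segmentation gave per-cell integrated LBPA or filipin intensity, either whole-cell or within LBPA endosomes. Values are Z-scores normalised in AcuityXpress.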
As to `CC(C)CC(N(C)C)C1(c2ccc(Cl)cc2)CCC1` (configuration not stated) [Sibutramine HCl], the “LBPA endosome anti-LBPA integrated intensity (z-score)” value worked out at 0.271.

For the compound `C[C@]12COC(=O)C[C@@H]1CC[C@@H]1[C@@H]2CC[C@@]2(C)[C@H]1CC[C@]2(C)O` [Oxandrolone], the “LBPA endosome anti-LBPA integrated intensity (z-score)” value is -0.00131.

With `COc1ccc2c(c1)[C@]13CCCC[C@@H]1[C@H](C2)N(C)CC3` [Dextromethorphan hydrobromide monohydrate], the “LBPA endosome anti-LBPA integrated intensity (z-score)” value came to 0.494.

`CCC(=O)O[C@H]1CC[C@H]2[C@@H]3CCC4=CC(=O)CC[C@]4(C)[C@H]3CC[C@]12C` [Testosterone propionate]: the “LBPA endosome anti-LBPA integrated intensity (z-score)” value is -0.712.

As to `C[C@]12CC[C@@H](O)C[C@@H]1CC[C@@H]1[C@@H]2CC[C@]2(C)C(=O)CC[C@@H]12` [Androsterone], the “LBPA endosome anti-LBPA integrated intensity (z-score)” value is -0.552.

On to `COc1cc2c(cc1OC)C(C)NCC2` (configuration not stated), for which the “LBPA endosome anti-LBPA integrated intensity (z-score)” value stood at 0.672.

With `C[C@]12C[C@H]3S[C@H]3C[C@@H]1CC[C@@H]1[C@@H]2CC[C@]2(C)[C@@H](O)CC[C@@H]12` [Epitiostanol], the “LBPA endosome anti-LBPA integrated intensity (z-score)” value was 0.565.

For the compound `C1CCc2nnnn2CC1` [Pentylenetetrazole], the “LBPA endosome anti-LBPA integrated intensity (z-score)” value was -1.19.

Consider `NCCCNCCSP(=O)(O)O` [Amifostine], for which the “LBPA endosome anti-LBPA integrated intensity (z-score)” value was -1.

Regarding `CCC1(c2ccc(N)cc2)CCC(=O)NC1=O` (configuration not stated) [Glutethimide, para-amino], the “LBPA endosome anti-LBPA integrated intensity (z-score)” value is -1.41.

Regarding `CCNCC(O)c1cccc(O)c1` (configuration not stated) [Etilefrine hydrochloride], the “LBPA endosome anti-LBPA integrated intensity (z-score)” value is -0.0522.

With `CCN(CC)C(C)C(=O)c1ccccc1` (configuration not stated) [Amfepramone hydrochloride], the “LBPA endosome anti-LBPA integrated intensity (z-score)” value came out at 0.252.

In the case of `CN1CCN(C(=O)OC2c3nccnc3C(=O)N2c2ccc(Cl)cn2)CC1` (configuration not stated) [Zopiclone], the “LBPA endosome anti-LBPA integrated intensity (z-score)” value was -0.4.

For the compound `CC(O)(CS(=O)(=O)c1ccc(F)cc1)C(=O)Nc1ccc(C#N)c(C(F)(F)F)c1` (configuration not stated) [Bicalutamide], the “LBPA endosome anti-LBPA integrated intensity (z-score)” value is -0.104.

Turning to `CC(=O)O[C@H]1CC[C@@]2(C)C(=CC[C@@H]3[C@@H]2CC[C@]2(C)C(=O)CC[C@@H]32)C1` [Dehydroisoandosterone 3-acetate], the “LBPA endosome anti-LBPA integrated intensity (z-score)” value is -0.00203.

Consider `C[C@H](N)[C@H](O)c1ccc(O)c(O)c1` [Levonordefrin], for which the “LBPA endosome anti-LBPA integrated intensity (z-score)” value is -0.019.

Consider `C=C1[C@@H]2CC[C@H]3[C@]4(C)C[C@H](O[C@@H]5O[C@H](CO)[C@@H](OS(=O)(=O)O)[C@H](OS(=O)(=O)O)[C@H]5OC(=O)CC(C)C)C[C@@H](C(=O)O)[C@H]4CC[C@]3(C2)[C@@H]1O` [Atractyloside potassium salt], for which the “LBPA endosome anti-LBPA integrated intensity (z-score)” value was -0.0672.

In the case of `O=c1c2ccccc2[se]n1-c1ccccc1` [Ebselen], the “LBPA endosome anti-LBPA integrated intensity (z-score)” value is -0.608.

Regarding `CCC1=C[C@H]2CN3CCc4c([nH]c5ccccc45)[C@](C(=O)OC)(C2)[C@H]13` [Catharanthine], the “LBPA endosome anti-LBPA integrated intensity (z-score)” value came to 1.57.

For the compound `CC(=O)OCC(=O)[C@H]1CC[C@H]2[C@@H]3CC[C@H]4C[C@H](O)CC[C@]4(C)[C@H]3C(=O)C[C@]12C` [Alfadolone acetate], the “LBPA endosome anti-LBPA integrated intensity (z-score)” value turned out to be 1.43.

In the case of `CN[C@@H]1[C@@H](O)[C@@H](O[C@@H]2[C@@H](O)[C@H](O[C@H]3O[C@H](CN)CC[C@H]3N)[C@@H](N)C[C@H]2N)OC[C@]1(C)O.CN[C@@H]1[C@@H](O)[C@@H](O[C@@H]2[C@@H](O)[C@H](O[C@H]3O[C@H]([C@@H](C)N)CC[C@H]3N)[C@@H](N)C[C@H]2N)OC[C@]1(C)O.CN[C@@H]1[C@@H](O)[C@@H](O[C@@H]2[C@@H](O)[C@H](O[C@H]3O[C@H]([C@@H](C)NC)CC[C@H]3N)[C@@H](N)C[C@H]2N)OC[C@]1(C)O` [Gentamicine sulfate], the “LBPA endosome anti-LBPA integrated intensity (z-score)” value is -1.17.

For the compound `O=[N+]([O-])O[C@H]1CO[C@H]2[C@@H]1OC[C@H]2O[N+](=O)[O-]` [Isosorbide dinitrate], the “LBPA endosome anti-LBPA integrated intensity (z-score)” value is -1.

For another test, the system named is A431. As to the kind of experiment: whole-cell filipin (free cholesterol) integrated intensity, Z-score; higher = more cholesterol staining. As to conditions: compound concentration in added solution (µM; 5 µl added to 20 µl cells): 10; 18 h. In outline: as §1
Regarding `C=C1C[C@@H]2[C@H](CC[C@]3(C)C(=O)CC[C@@H]23)[C@@]2(C)C=CC(=O)C=C12` [Exemestane], the “whole-cell filipin (z-score)” value is -0.0622.

For the compound `CC[N+]1(C)CCCC(OC(=O)C(O)(c2ccccc2)c2ccccc2)C1` (configuration not stated) [Pipenzolate bromide], the “whole-cell filipin (z-score)” value is -0.135.

Consider `C=CCC1(CC(C)C)C(=O)NC(=O)NC1=O` [Butalbital], for which the “whole-cell filipin (z-score)” value was -0.608.

For the compound `CCCC(C)C1(CC)C(=O)NC(=O)NC1=O` (configuration not stated) [Pentobarbital], the “whole-cell filipin (z-score)” value is -0.881.

As to `CC(=O)OCC1=C(C(=O)O)N2C(=O)[C@@H](N)[C@H]2SC1` [Cephalosporanic acid, 7-amino], the “whole-cell filipin (z-score)” value is -0.806.

For `Cc1cccc(C)c1NC1=NCCCS1` [Xylazine], the “whole-cell filipin (z-score)” value is -0.691.

Turning to `CC(C)(N)Cc1ccccc1` [Phentermine hydrochloride], the “whole-cell filipin (z-score)” value came to 0.392.

Take `CN(C)C(=O)Oc1cc(OC(=O)N(C)C)cc(C(O)CNC(C)(C)C)c1` (configuration not stated) [Bambuterol hydrochloride]: the “whole-cell filipin (z-score)” value was -0.328.

Consider `CN1C[C@H](C(=O)N[C@]2(C)O[C@@]3(O)[C@@H]4CCCN4C(=O)[C@H](Cc4ccccc4)N3C2=O)C[C@@H]2c3cccc4[nH]cc(c34)C[C@H]21` [Dihydroergotamine tartrate], for which the “whole-cell filipin (z-score)” value was found to be 1.06.

Regarding `CCCC(C)(COC(N)=O)COC(=O)NC(C)C` (configuration not stated) [Carisoprodol], the “whole-cell filipin (z-score)” value was -0.863.

Turning to `O=C(CCCN1CCC2(CC1)C(=O)NCN2c1ccccc1)c1ccc(F)cc1` [Spiperone], the “whole-cell filipin (z-score)” value was found to be 1.66.

Take `CCC1(c2cccc(O)c2)CCCCN(C)C1` (configuration not stated) [Meptazinol hydrochloride]: the “whole-cell filipin (z-score)” value was 0.166.

Regarding `CN1[C@@H]2CC[C@H]1C[C@@H](OC1c3ccccc3CCc3ccccc31)C2` [Deptropine citrate], the “whole-cell filipin (z-score)” value is 1.8.

On to `CC(C)CC(N(C)C)C1(c2ccc(Cl)cc2)CCC1` (configuration not stated) [Sibutramine HCl], for which the “whole-cell filipin (z-score)” value was -0.397.

With `C[C@]12COC(=O)C[C@@H]1CC[C@@H]1[C@@H]2CC[C@@]2(C)[C@H]1CC[C@]2(C)O` [Oxandrolone], the “whole-cell filipin (z-score)” value is -0.15.

As for `COc1ccc2c(c1)[C@]13CCCC[C@@H]1[C@H](C2)N(C)CC3` [Dextromethorphan hydrobromide monohydrate], the “whole-cell filipin (z-score)” value was -0.0383.

Consider `CCC(=O)O[C@H]1CC[C@H]2[C@@H]3CCC4=CC(=O)CC[C@]4(C)[C@H]3CC[C@]12C` [Testosterone propionate], for which the “whole-cell filipin (z-score)” value is -0.907.

Regarding `C[C@]12CC[C@@H](O)C[C@@H]1CC[C@@H]1[C@@H]2CC[C@]2(C)C(=O)CC[C@@H]12` [Androsterone], the “whole-cell filipin (z-score)” value is -0.613.

Take `COc1cc2c(cc1OC)C(C)NCC2` (configuration not stated): the “whole-cell filipin (z-score)” value was -0.808.

As for `C[C@]12C[C@H]3S[C@H]3C[C@@H]1CC[C@@H]1[C@@H]2CC[C@]2(C)[C@@H](O)CC[C@@H]12` [Epitiostanol], the “whole-cell filipin (z-score)” value worked out at 0.372.

With `C1CCc2nnnn2CC1` [Pentylenetetrazole], the “whole-cell filipin (z-score)” value was -0.85.

As to `NCCCNCCSP(=O)(O)O` [Amifostine], the “whole-cell filipin (z-score)” value is -0.901.

For the compound `CCC1(c2ccc(N)cc2)CCC(=O)NC1=O` (configuration not stated) [Glutethimide, para-amino], the “whole-cell filipin (z-score)” value is -1.07.

Consider `CCNCC(O)c1cccc(O)c1` (configuration not stated) [Etilefrine hydrochloride], for which the “whole-cell filipin (z-score)” value amounted to 0.485.

Take `CCN(CC)C(C)C(=O)c1ccccc1` (configuration not stated) [Amfepramone hydrochloride]: the “whole-cell filipin (z-score)” value was -0.82.

As to `CN1CCN(C(=O)OC2c3nccnc3C(=O)N2c2ccc(Cl)cn2)CC1` (configuration not stated) [Zopiclone], the “whole-cell filipin (z-score)” value is -0.601.

Regarding `CC(O)(CS(=O)(=O)c1ccc(F)cc1)C(=O)Nc1ccc(C#N)c(C(F)(F)F)c1` (configuration not stated) [Bicalutamide], the “whole-cell filipin (z-score)” value was -0.0253.

With `CC(=O)O[C@H]1CC[C@@]2(C)C(=CC[C@@H]3[C@@H]2CC[C@]2(C)C(=O)CC[C@@H]32)C1` [Dehydroisoandosterone 3-acetate], the “whole-cell filipin (z-score)” value is 0.0526.

In the case of `C[C@H](N)[C@H](O)c1ccc(O)c(O)c1` [Levonordefrin], the “whole-cell filipin (z-score)” value came out at 0.247.

For the compound `C=C1[C@@H]2CC[C@H]3[C@]4(C)C[C@H](O[C@@H]5O[C@H](CO)[C@@H](OS(=O)(=O)O)[C@H](OS(=O)(=O)O)[C@H]5OC(=O)CC(C)C)C[C@@H](C(=O)O)[C@H]4CC[C@]3(C2)[C@@H]1O` [Atractyloside potassium salt], the “whole-cell filipin (z-score)” value is -0.293.

Turning to `O=c1c2ccccc2[se]n1-c1ccccc1` [Ebselen], the “whole-cell filipin (z-score)” value is -0.31.

`CCC1=C[C@H]2CN3CCc4c([nH]c5ccccc45)[C@](C(=O)OC)(C2)[C@H]13` [Catharanthine]: the “whole-cell filipin (z-score)” value is 1.16.

For `CC(=O)OCC(=O)[C@H]1CC[C@H]2[C@@H]3CC[C@H]4C[C@H](O)CC[C@]4(C)[C@H]3C(=O)C[C@]12C` [Alfadolone acetate], the “whole-cell filipin (z-score)” value amounted to 0.996.

For the compound `CN[C@@H]1[C@@H](O)[C@@H](O[C@@H]2[C@@H](O)[C@H](O[C@H]3O[C@H](CN)CC[C@H]3N)[C@@H](N)C[C@H]2N)OC[C@]1(C)O.CN[C@@H]1[C@@H](O)[C@@H](O[C@@H]2[C@@H](O)[C@H](O[C@H]3O[C@H]([C@@H](C)N)CC[C@H]3N)[C@@H](N)C[C@H]2N)OC[C@]1(C)O.CN[C@@H]1[C@@H](O)[C@@H](O[C@@H]2[C@@H](O)[C@H](O[C@H]3O[C@H]([C@@H](C)NC)CC[C@H]3N)[C@@H](N)C[C@H]2N)OC[C@]1(C)O` [Gentamicine sulfate], the “whole-cell filipin (z-score)” value was -1.14.

In the case of `O=[N+]([O-])O[C@H]1CO[C@H]2[C@@H]1OC[C@H]2O[N+](=O)[O-]` [Isosorbide dinitrate], the “whole-cell filipin (z-score)” value was -0.426.
